From PubChem BioAssay AID602123 (The Scripps Research Institute Molecular Screening Center, 2011) come the findings set out here.

Screen size: about 360,000 compounds; about 1,500 (0.42%) were called active. The sample as a whole holds a higher share of actives than the screen did. A number with no mark means an inactive call. No stated cut-off is given here; in the data, active means inhibition above about 13% (passing the limit was not always enough); inactive means the rest.

By inhibition is commonly meant the relative decrease from the control value, in per cent.

Lon protease (Escherichia coli (strain K12)), sequence (P0A9M0 whole entry, looked up): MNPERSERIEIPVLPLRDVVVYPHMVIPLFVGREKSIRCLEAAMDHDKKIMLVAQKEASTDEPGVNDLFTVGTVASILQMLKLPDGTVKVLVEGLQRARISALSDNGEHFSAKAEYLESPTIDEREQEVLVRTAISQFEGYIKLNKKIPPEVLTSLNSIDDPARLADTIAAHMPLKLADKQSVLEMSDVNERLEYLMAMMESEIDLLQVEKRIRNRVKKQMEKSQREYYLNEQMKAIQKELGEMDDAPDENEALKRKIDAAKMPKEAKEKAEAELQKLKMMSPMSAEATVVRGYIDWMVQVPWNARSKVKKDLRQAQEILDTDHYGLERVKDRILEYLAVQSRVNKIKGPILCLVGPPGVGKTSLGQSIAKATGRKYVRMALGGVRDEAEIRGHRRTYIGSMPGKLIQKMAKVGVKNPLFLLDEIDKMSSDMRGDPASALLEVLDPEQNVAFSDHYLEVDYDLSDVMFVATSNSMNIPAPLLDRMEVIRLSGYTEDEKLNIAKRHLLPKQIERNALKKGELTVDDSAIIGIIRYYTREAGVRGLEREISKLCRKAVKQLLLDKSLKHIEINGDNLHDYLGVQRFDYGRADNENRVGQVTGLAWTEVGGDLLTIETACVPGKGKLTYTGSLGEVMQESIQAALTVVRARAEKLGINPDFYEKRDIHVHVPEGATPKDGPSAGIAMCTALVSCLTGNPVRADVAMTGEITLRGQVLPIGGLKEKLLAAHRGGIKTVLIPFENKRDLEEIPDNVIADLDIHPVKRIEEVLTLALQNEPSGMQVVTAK

The test addresses Lon protease (Escherichia coli (strain K12)) (UniProt P0A9M0). The test is described as follows: E. coli eLon protease inhibition – biochemical, fluorescence polarization, primary screen (AID 602123).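 Further: 0% = enzyme with probe and DMSO and 100% = no enzyme.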 To be noted: purified E. coli Lon protease, at 7.94 µM, active compounds read high. Background: Polarisation of emitted light reports the rotation of a fluorescent probe.
For `O=C(COC(=O)CNC(=O)C1CCCCC1)Nc1cccc(F)c1`, the inhibition was -17.9%.
Under `Nc1ccccc1/C=N\N=C/c1ccccc1N` stands 25.9% (active).
As to `CCOC(=O)C(=CNNc1ccsc1C(=O)OC)C(=O)OCC`, the inhibition is -2.58%.
For `COC(=O)c1ccccc1N=NNc1ccc([N+](=O)[O-])cc1`, the inhibition was -9.1%.
Under `CCN(CC(=O)NCc1ccc(Cl)cc1)C(=O)CSc1ccccc1` stands -3.84%; under `O=C(CSCc1ccc([N+](=O)[O-])cc1)Nc1cccc(C(=O)Nc2ccccc2C(=O)O)c1`, -7.21%; under `CCc1ccc(CN2C(=O)c3ccccc3C2C(=O)NCC2CCCO2)cc1` (configuration not stated), -0.17%.
In the case of `COc1ccc(C2CC(c3cccs3)Nc3nnnn32)cc1` (configuration not stated), the inhibition is -1.58%.
With `CCCCn1c(=S)[nH]c2cc(S(=O)(=O)N3CCCCC3)ccc21`, the inhibition was -10.8%.
With `CCCOn1c(-n2nc(C)cc2C)nc2ccccc2c1=O`, the inhibition is -4.29%.
For the molecule `CCCc1cc(=O)[nH]c(SCC(=O)Nc2ccc(S(=O)(=O)N3CCCC3)cc2)n1`, the inhibition is -14.4%.
Turning to `O=C(COC(=O)c1ccccc1C(=O)N1CCN(c2ccccc2)CC1)NCc1ccccc1`, the inhibition was 23% (active).
As for `Cc1ccc(-c2nc3c(C)cc(Br)cn3c2Cc2ccccc2)cc1`, the inhibition was -0.26%.
Under `CC(C)CCN(C(=O)c1csnn1)C(C(=O)NC1CCCC1)c1ccccc1` (configuration not stated) stands 5.69%; under `COC(=O)c1ccc2nc(-c3ccc(F)cc3)c(Cc3ccc(C)cc3)n2c1`, -5.56%.
Turning to `CCCN(CCC)C(=O)C1c2ccccc2Oc2ccccc21`, the inhibition was 151% (active).
With `COc1ccc(S(=O)(=O)N2CCOCC2)cc1NC(=O)CSc1cc(C)ccc1C`, the inhibition was -9.45%.
Take `CCN1CC=C2C(C#N)=C(N)C(C#N)(C#N)[C@H](c3ccoc3)[C@H]2C1`: the inhibition was 120% (active).
Under `COc1cc(C(=O)Nc2ncccc2C)ccc1OCC(=O)N1CCOCC1` stands -2.64%.
As to `COc1ccc(Nc2ccc([N+](=O)[O-])cn2)cn1`, the inhibition is 20.9% (active).
For `CCN(CC(=O)NCc1cccs1)C(=O)c1ccccc1F`, the inhibition is -7.98%.
For `Cc1cc(C)n(Cc2cnc(N3CCOCC3)s2)n1`, the inhibition is -9.37%.
Regarding `COCCn1c(SCC(=O)Nc2nc(C)cs2)nnc1C(C)C`, the inhibition is 6.46%.
Consider `COc1cccc(NC(=O)C2CCCN(c3ncnc4c3nc3n4CCCCC3)C2)c1` (configuration not stated), for which the inhibition is -9.74%.
With `CC(C)(C)OC(=O)N1CCC(C(=O)NNC(=O)c2ccc(Cl)cc2Cl)CC1`, the inhibition was -1.59%.
With `CCN(CCNC(=O)C1=C(C)C(=O)OC12CCC(C)CC2)c1ccccc1` (configuration not stated), the inhibition is 2.56%.
As to `O=C1CCN(CCCc2ccccc2)CCN1CCO`, the inhibition is 1.45%.
Under `N#CC1=C(N)Oc2cc(O)ccc2C1C1CCCCC1` (configuration not stated) stands -1.88%; under `Cc1ccc(S(=O)(=O)CCC(=O)OCc2ccccc2)cc1`, 15.9% (active).
Regarding `C[C@@H]1CN([C@H](C)CO)C(=O)CCCn2nncc2CO[C@@H]1CN(C)C(=O)OCc1ccccc1`, the inhibition is -12.2%.
`O=C(CCCn1c(=O)c2sccc2n(CC(=O)NCC2CCCO2)c1=O)NCc1ccco1` (configuration not stated): the inhibition was -1.12%.
Under `Cn1cc(CCC(=O)NC2CC2)c2ccccc21` stands 0.25%; under `COC(=O)C[n+]1cccc2ccccc21`, 99.9% (active); under `N#Cc1ccccc1Sc1ccccc1C(=O)OCC(=O)NC1CCCCC1`, -2.35%.
Turning to `COc1ccc(C(=O)NCC(c2ccco2)N2CCc3ccccc32)cc1OC` (configuration not stated), the inhibition is 4.85%.
For the molecule `CCC(=O)c1ccc(OCC(=O)N(CC)CC2COc3ccccc3O2)cc1` (configuration not stated), the inhibition was 5.37%.
Under `O=S(=O)(/N=C(/Nc1ccccc1)c1ccccc1)c1cccs1` stands 5.92%; under `C/C(=N\NC(=O)CCn1nc(C)cc1C)C(C)(C)C`, -2.11%; under `CC(C)(C)C(=O)c1c(N)[nH]c(C(=O)c2ccccc2)c1-c1ccc(F)cc1`, -14.5%.
For `CCS(=O)(=O)n1nc(-c2ccccc2)nc1SCc1ccccc1`, the inhibition was 0.39%.
Consider `COc1cccc2sc(N(CCCN(C)C)C(=O)CCS(=O)(=O)c3ccccc3)nc12`, for which the inhibition was 22.5% (active).
On to `O=S1(=O)CC(N2CCN(CCO)CC2)CN1Cc1cn(Cc2ccc(Cl)cc2)nn1` (configuration not stated), for which the inhibition is -4.7%.
With `NC(=O)c1ccc(NC(=O)COC(=O)c2c3c(nc4ccccc24)/C(=C\c2ccc4c(c2)OCO4)CCC3)cc1`, the inhibition was 183% (active).
Consider `O=C(CCCn1c(=O)oc2ccccc21)Nc1cccnc1`, for which the inhibition was 0.74%.
On to `O=C(CN1CCN(S(=O)(=O)c2cccc(Cl)c2)CC1)N1CCCCC1`, for which the inhibition is -0.39%.
For `COc1ccc(C(=O)NC(C)CCc2ccccc2)c(OC)c1` (configuration not stated), the inhibition was 35.8% (active).
Regarding `COc1cc(CNCc2ccc3c(c2)OCO3)c([N+](=O)[O-])cc1OC`, the inhibition is -8.35%.
Consider `O=C(/C=C/c1cccc(C(F)(F)F)c1)N1CCN(c2ccccn2)CC1`, for which the inhibition was 8.73%.
`COC(=O)[C@]12CCCCC=C1N(CCC1=CCCCC1)C(=O)[C@H](CC(=O)NCC1CCCCC1)C2`: the inhibition is -2.93%.
Take `Cc1ccc2nc(-c3ccco3)c(Cc3cccc(Cl)c3)n2c1`: the inhibition is -7.22%.
`C=CCc1cccc2cc(C(=O)Nc3ccc(NC(C)=O)cc3)c(=O)oc12`: the inhibition is -3.06%.
As to `O=C1c2ccccc2C(=O)c2c1cccc2N1CCN(CCO)CC1`, the inhibition was 17.6% (active).
With `CN1c2ccc(C=O)c3c(C=O)ccc(c23)N(C)C1(C)C`, the inhibition was 117% (active).
As to `O=C(NCc1ccco1)c1cnn2c(C(F)(F)F)cc(-c3ccco3)nc12`, the inhibition is -0.62%.
For the molecule `COc1ccc(C)cc1NC(=O)CNCc1cccs1`, the inhibition was 5.01%.
Turning to `COc1ccc(CCNC(=O)Nc2ccc3c(c2)c(=O)n(C)n3C)cc1OC`, the inhibition is 7.25%.
For `CCN(CC)Cc1c(C(=O)N/N=C/c2cccc(OCc3ccc(F)cc3)c2)nnn1-c1nonc1N`, the inhibition is 5.3%.
Regarding `CCOC(=O)c1cc2cc(OC)ccc2n1C1CCN(C)CC1`, the inhibition is 3.4%.
In the case of `CCNC(=S)N1CCN(S(=O)(=O)c2ccc(Cl)s2)CC1`, the inhibition was 3.82%.
Under `CCN1CCN(CC(=O)c2cc(OC)c(OC)c(OC)c2)CC1` stands 7.78%.
Regarding `CCc1ccccc1NC(=O)CSc1nnc(CCNC(=O)OC(C)(C)C)o1`, the inhibition was 3.77%.
As to `COc1ccc(NC(=O)CN2C(=O)COc3ccc(S(=O)(=O)N4CCOCC4)cc32)c(OC)c1`, the inhibition is -3.19%.
Under `COC(=O)CNS(=O)(=O)c1ccc(Cc2ccc(S(=O)(=O)NCC(=O)OC)cc2)cc1` stands 5.06%.
As to `COc1cc(NC(=O)Nc2ccc(C)cc2)cc([N+](=O)[O-])c1`, the inhibition is -13%.
Under `COc1ccc(C2c3ccc(O)cc3Oc3ncn(CCCO)c(=N)c32)cc1OC` (configuration not stated) stands 58.2% (active); under `CCCCC(O)(CCCC)C(=O)NN(C(=O)CCl)c1ccccc1`, -2.85%.
With `COc1ccc(NC(=O)CC2C(=O)OCC3CCCCN32)cc1Cl` (configuration not stated), the inhibition was 1.67%.
Under `CN(C)Cc1c(C(=O)N/N=C/c2ccccc2OCc2ccc(F)cc2)nnn1-c1nonc1N` stands 18.9% (active); under `O=C(C1CCN(S(=O)(=O)Cc2ccccc2)CC1)N1CCCc2ccccc21`, -0.35%.
`COc1ccc(NCc2nnc(SCc3ccccc3)n2-c2ccc(OC)cc2)cc1`: the inhibition was -3.02%.
With `O=C(NC(=O)c1ccc(Cl)c(Cl)c1)OC1CCS(=O)(=O)C1` (configuration not stated), the inhibition is -3.19%.
Under `CCN1CCN(C(=O)CN(C)S(=O)(=O)c2ccc3ccccc3c2)CC1` stands -4.47%; under `Clc1ccccc1CSc1nnc(-c2ccco2)c(-c2ccco2)n1`, 41.5% (active); under `COc1ccc(OC)c(NC(=O)N[C@H](Cc2ccccc2)C(=O)NN)c1`, -10.1%.
Under `COc1ccc(Cl)cc1-n1c(C)cc(C(=O)OCC(=O)N2CC(=O)Nc3ccccc32)c1C` stands 7.08%.
`COc1ccc(C(=O)NCc2nnc(SCC(=O)NC3=NCCS3)n2C)cc1`: the inhibition was 1.04%.
Regarding `CCCn1c(SCC(=O)Nc2c(C)cccc2C)nnc1C(C)C`, the inhibition was 14.6% (active).
Consider `C[C@H]1CN([C@@H](C)CO)C(=O)CCCn2cc(nn2)CO[C@@H]1CN(C)S(=O)(=O)c1ccc(-n2cccn2)cc1`, for which the inhibition was 7.06%.
Regarding `c1cc(-n2cnnn2)ccc1NC1=NCCC1`, the inhibition was -0.06%.
Consider `Nc1ccc2nc3c(=O)[nH]c(=S)[nH]c3nc2c1`, for which the inhibition is 182% (active).
In the case of `Cc1ccc(-c2nc(CS(=O)CC(=O)NC3CCCC3)c(C)o2)cc1` (configuration not stated), the inhibition was -12.5%.
With `CCCC(=O)OCC(=O)Nc1cc(Cl)ccc1[N+](=O)[O-]`, the inhibition was 5.89%.
On to `CC1=NN(C(=O)CCCc2ccccc2)C(O)(C(F)(F)F)C1` (configuration not stated), for which the inhibition was -1.58%.
Turning to `C/C(=N/NC(=O)CSc1ccccn1)c1ccc([N+](=O)[O-])cc1`, the inhibition is -0.59%.
Take `COc1cc(OC)cc(C(=O)NNC(=O)Cc2cccs2)c1`: the inhibition is -9.81%.
For the molecule `O=C(COC(=O)CCc1c[nH]c(=O)[nH]1)Nc1ccccc1Cl`, the inhibition was 25.7% (active).
With `COc1ccc(COC(=O)N/N=C(\C)CC(=O)Nc2ccc(Cl)cc2)cc1`, the inhibition is 9.08%.
Consider `CC(C)NC(=O)Nc1cccc2c1O[C@@H](CN(C)S(=O)(=O)c1ccc(F)cc1)[C@@H](C)CN([C@H](C)CO)C2=O`, for which the inhibition was -17.1%.
For the molecule `COc1ccc(SCCN2CCN(CC(C)C)CCC2=O)cc1`, the inhibition was 8.99%.
As for `Cc1ccc(C=O)c([B-](F)(F)F)c1`, the inhibition is -1.79%.
As to `Cc1ccc(C(=O)OCC(=O)NCc2cc(C)c(O)c(C)c2)cc1S(=O)(=O)N1CCCCC1`, the inhibition was -7.17%.
Under `COc1ccccc1-c1cc2nc(NCc3cccc(Cl)c3)ccn2n1` stands 19.1% (active).
